High-throughput results as filed in PubChem BioAssay.
FBA Mtb inh: inhibitors of M. tuberculosis fructose-bisphosphate aldolase; purified M. tuberculosis FBA, fluorescence read-out; inhibition, % at 1 µM; hit rate 2.3% among 360,000; AID 588726; in the data active = inhibition above about 27%;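 note: 0% = vehicle and 100% = reference inhibitor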
BoNT A protease: blocks Botulinum neurotoxin A light chain protease. multiplex microsphere protease substrate cleavage, flow cytometry. hit rate 0.17% among 360,000. inhibition, % at 10 µM. AID 588499; note: plate controls were buffer without enzyme for full effect and enzyme alone for no effect
Anthrax LF inh2: blocks Bacillus anthracis lethal factor protease | multiplex microsphere protease cleavage assay, LF | inhibition, % at 10 µM | hit rate 0.12% among 360,000 | AID 588501; note: plate controls were buffer without enzyme for full effect and enzyme alone for no effect
Target sequence (P15917 whole entry, looked up): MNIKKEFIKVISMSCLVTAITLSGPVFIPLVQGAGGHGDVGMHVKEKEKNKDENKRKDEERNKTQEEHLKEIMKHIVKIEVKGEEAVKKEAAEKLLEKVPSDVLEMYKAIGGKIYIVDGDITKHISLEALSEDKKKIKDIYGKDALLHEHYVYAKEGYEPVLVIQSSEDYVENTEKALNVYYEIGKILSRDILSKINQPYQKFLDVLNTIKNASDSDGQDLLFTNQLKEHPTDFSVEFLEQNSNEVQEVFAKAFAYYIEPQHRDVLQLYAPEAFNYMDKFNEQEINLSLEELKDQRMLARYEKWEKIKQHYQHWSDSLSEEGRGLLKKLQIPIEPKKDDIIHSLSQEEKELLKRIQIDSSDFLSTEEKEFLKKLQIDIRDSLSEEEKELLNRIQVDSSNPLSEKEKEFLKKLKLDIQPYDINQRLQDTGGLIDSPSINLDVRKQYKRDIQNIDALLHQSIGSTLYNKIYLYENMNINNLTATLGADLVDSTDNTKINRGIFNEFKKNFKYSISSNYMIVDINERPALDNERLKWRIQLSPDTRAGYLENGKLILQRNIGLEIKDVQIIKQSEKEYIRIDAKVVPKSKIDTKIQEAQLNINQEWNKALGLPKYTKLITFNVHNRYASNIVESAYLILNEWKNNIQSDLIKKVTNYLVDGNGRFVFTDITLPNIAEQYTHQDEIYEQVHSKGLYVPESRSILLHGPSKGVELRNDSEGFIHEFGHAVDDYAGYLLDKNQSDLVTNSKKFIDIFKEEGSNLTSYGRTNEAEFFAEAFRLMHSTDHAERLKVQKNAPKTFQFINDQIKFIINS
Bead autofluor: compound fluorescence in toxin protease inhibitor counterscreen. compound autofluorescence counterscreen, microsphere flow cytometry; hits give high values. fluorescence intensity (no concentration beside the values). hit rate 3.1% among 360,000; in the data active = fluorescence intensity above about 16000; inconclusive = no clear call, values can overlap the other calls
GDH-TPI inh: counter-screen for M. tuberculosis FBA inhibitors: GDH-TPI coupled enzymes | hit rate 1.2% among 360,000 | inhibition, % at 4.8 µM | AID 588335 | GDH-TPI coupled enzyme counterscreen, NADH absorbance; in the data active = inhibition above about 30%;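 note: 0% = DMSO wells and 100% = wells lacking the enzyme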
BoNT-F LC inh: inhibitors of Botulinum neurotoxin F light chain protease; hit rate 0.22% among 360,000; inhibition, % at 10 µM; Multiplex microsphere protease cleavage assay, flow cytometry; in the data active = inhibition above about 35%, passing the limit was not always enough; inconclusive = no clear call, values can overlap the other calls; note: plate controls were buffer without enzyme for full effect and enzyme alone for no effect
Active calls of the source: *. An excerpt weighted towards active compounds, which were near 6.7% of everything screened. Cut-off read from the data, not from the text of the source, unless noted: active = inhibition above about 30%; inconclusive = no clear call, values can overlap the other calls; inactive = below that.

`O=C1NCC(CN(c2ccccc2)c2ccccc2)O1` (stereo not drawn) gave FBA Mtb inh 2, BoNT A protease 3, Anthrax LF inh2 -3, Bead autofluor 19299*, GDH-TPI inh -17 and BoNT-F LC inh 4.
For COc1ccc(/C=C2\SC(=O)N(CC(=O)Nc3cccc(C)c3)C2=O)cc1O the results were FBA Mtb inh -2 and GDH-TPI inh 47*.
Screening C=CCN1CC(c2nc3ccccc3n2CCOc2ccccc2)CC1=O (stereo not drawn) returned FBA Mtb inh 0, BoNT A protease -2, Anthrax LF inh2 0, Bead autofluor 22558*, GDH-TPI inh 13 and BoNT-F LC inh -4.
Nc1cccc(-c2nc3ccc(C(=O)c4ccccc4)cc3[nH]2)c1 was read as FBA Mtb inh 2, BoNT A protease -6, Anthrax LF inh2 -1, Bead autofluor 3820, GDH-TPI inh 16 and BoNT-F LC inh -8.
Screening CC1(C)CC(=O)C(C=Nc2ccncc2)=C(O)C1 returned FBA Mtb inh -2, BoNT A protease 1, Anthrax LF inh2 0, Bead autofluor 9855, GDH-TPI inh -6 and BoNT-F LC inh 2.
O=C(CNC(=O)OCc1ccccc1)Oc1ccc2ccc(=O)oc2c1 was read as FBA Mtb inh active, BoNT A protease -3, Anthrax LF inh2 -8, Bead autofluor 3265, GDH-TPI inh 13 and BoNT-F LC inh -5.
For COc1ccc2c(c1)C(c1ccc([N+](=O)[O-])cc1)=NNC(c1ccco1)=N2 the results were FBA Mtb inh -1, BoNT A protease 0, Anthrax LF inh2 -1, Bead autofluor 5755, GDH-TPI inh 33* and BoNT-F LC inh 3.
For CCOc1ccc(C2C(C#N)=C(C)NC3=C2C(=O)c2ccccc23)cc1 (stereo not drawn) the results were FBA Mtb inh 4, BoNT A protease 3, Anthrax LF inh2 4, Bead autofluor 22424*, GDH-TPI inh 4 and BoNT-F LC inh 4.
For CSc1ccccc1NC(=O)CSCc1ccc(Br)cc1 the results were FBA Mtb inh 0, BoNT A protease -1, Anthrax LF inh2 -3, Bead autofluor 16464*, GDH-TPI inh 8 and BoNT-F LC inh -1.
`Cc1c(NC(=O)C(C)Sc2nc3ccccc3c(=O)n2CCO)c(=O)n(-c2ccccc2)n1C` (stereo not drawn) gave FBA Mtb inh -1, BoNT A protease -7, Anthrax LF inh2 -1, Bead autofluor 21769*, GDH-TPI inh -16 and BoNT-F LC inh -5.
Screening CN1CCN(C(=O)C(=O)c2cn(CC(=O)N3CCCCCC3)c3ccccc23)CC1 returned FBA Mtb inh 1, BoNT A protease 10, Anthrax LF inh2 36*, Bead autofluor 4647, GDH-TPI inh 10 and BoNT-F LC inh 12.
Screening CCOC(=O)c1c(NC(=O)c2ccno2)c2cc([N+](=O)[O-])ccc2n1C returned FBA Mtb inh 1, BoNT A protease 0, Anthrax LF inh2 -2, Bead autofluor 6114, GDH-TPI inh 7 and BoNT-F LC inh -2.
CC1(C)Cc2c(C#N)c(NCCN3CCOCC3)nc(-c3ccccc3)c2CO1 was read as FBA Mtb inh -2, BoNT A protease 0, Anthrax LF inh2 -1, Bead autofluor 4706, GDH-TPI inh 20 and BoNT-F LC inh -2.
COc1ccc(/C=N/NC(=O)c2ccc(Cn3cc([N+](=O)[O-])cn3)o2)cc1O was read as FBA Mtb inh 0, BoNT A protease 0, Anthrax LF inh2 0, Bead autofluor 2409, GDH-TPI inh 37* and BoNT-F LC inh -2.
O=C(O)c1ccccc1 was read as FBA Mtb inh 1, BoNT A protease 0, Anthrax LF inh2 0, Bead autofluor 5529, GDH-TPI inh 1 and BoNT-F LC inh 11.
`CCOc1ccc2oc(-c3ccccc3)c(C(=O)O)c2c1` gave FBA Mtb inh active, BoNT A protease 0, Anthrax LF inh2 4, Bead autofluor 4320, GDH-TPI inh 6 and BoNT-F LC inh -3.
Screening COc1cccc(N(CC(=O)NCCSCc2ccc(C)cc2)S(C)(=O)=O)c1 returned FBA Mtb inh 0, BoNT A protease 4, Anthrax LF inh2 22, Bead autofluor 2905, GDH-TPI inh 10 and BoNT-F LC inh inconclusive.
Screening CC1(C(=O)NS(=O)(=O)c2cccc(Cl)c2)CCN1C(=O)C1(c2ccccc2)CC1 (stereo not drawn) returned FBA Mtb inh -3, BoNT A protease 0, Anthrax LF inh2 -8, Bead autofluor 3521, GDH-TPI inh 2 and BoNT-F LC inh 4.
`CS(=O)(=O)C1=NN2C(=N)/C(=C\c3ccc(OC(=O)c4ccco4)cc3)C(=O)N=C2S1` gave FBA Mtb inh 5, BoNT A protease -1, Anthrax LF inh2 0, Bead autofluor 4835, GDH-TPI inh 16 and BoNT-F LC inh 0.
`Cc1nn(-c2ccccn2)c2c1-c1nc(N3CCOCC3)ncc1CC2` gave FBA Mtb inh 114*, BoNT A protease 0, Anthrax LF inh2 -4, Bead autofluor 3191, GDH-TPI inh 17 and BoNT-F LC inh 0.
Screening CC(O)(CS(=O)(=O)Cc1ccccc1)C(=O)Nc1cccc(C(F)(F)F)c1 (stereo not drawn) returned FBA Mtb inh -2, BoNT A protease 1, Anthrax LF inh2 0, Bead autofluor 20560*, GDH-TPI inh -5 and BoNT-F LC inh 1.
`CCCCN(CCCC)CCCNC(=O)CC1Oc2ccc(C)cc2NC1=O` (stereo not drawn) gave FBA Mtb inh 0, BoNT A protease -5, Anthrax LF inh2 -2, Bead autofluor 23832*, GDH-TPI inh -8 and BoNT-F LC inh -6.
For CCOC(=O)c1nccnc1C(=O)Nc1cccc(C(F)(F)F)c1 the results were FBA Mtb inh 0, BoNT A protease 0, Anthrax LF inh2 4, Bead autofluor 3830, GDH-TPI inh -8 and BoNT-F LC inh 3.
Screening CCn1nnnc1SCC(=O)Nc1ccc(OC)cc1 returned FBA Mtb inh 1, BoNT A protease 0, Anthrax LF inh2 -2, Bead autofluor 3479, GDH-TPI inh 2 and BoNT-F LC inh 1.
Screening COc1cc(OC)c2c(-c3cccc(-c4cccc(C)c4)c3)cc(=O)oc2c1 returned FBA Mtb inh 4, BoNT A protease 0, Anthrax LF inh2 1, Bead autofluor 2947, GDH-TPI inh 26 and BoNT-F LC inh -7.
Screening N=c1c(C(=O)NCc2ccc(F)cc2)cc2c(=O)n3ccccc3nc2n1Cc1ccco1 returned FBA Mtb inh 38*, BoNT A protease 1, Anthrax LF inh2 6, Bead autofluor 3575, GDH-TPI inh 7 and BoNT-F LC inh 0.
For Cc1ccc(NC(=O)Cc2nnc(SCC(=O)Nc3ccccc3)n2C)cc1 the results were FBA Mtb inh 1, BoNT A protease 0, Anthrax LF inh2 -2, Bead autofluor 8363, GDH-TPI inh 3 and BoNT-F LC inh -9.
CCn1c(NC(=O)c2ccc(COc3ccc(C)cc3[N+](=O)[O-])o2)nc2ccccc21 was read as FBA Mtb inh 1, BoNT A protease 2, Anthrax LF inh2 -1, Bead autofluor 22323*, GDH-TPI inh 32* and BoNT-F LC inh 1.
Screening COc1ccccc1OCCNC(=O)c1cccs1 returned FBA Mtb inh 0, BoNT A protease 0, Anthrax LF inh2 0, Bead autofluor 2159, GDH-TPI inh 11 and BoNT-F LC inh -4.
